From PubChem BioAssay (NCATS) come the findings set out here.

Where “and” joins values, the source holds several entries; their conditions need not be identical. Equal entries are not always repeated. A number with no mark means an inactive call. Inconclusive results are not listed. Calls of active or inactive are those of the source. Unless noted, calls come from the whole dose curve; as a rule, active = well fitted curve in the direction sought with a large enough effect; inconclusive = small, poorly fitted or top-dose-only effect, or another doubt; inactive = no such curve, though single readings can be large; an effect the other way counts as inactive or inconclusive.

One test has as its system C33A. Description: Primary qHTS to identify gynecologic anti-cancer compounds using libraries of approved drugs and bioactive compounds (AID 1345084). Note: nearly all actives have a fitted effect of over 55% in size. Note: potency is the fitted concentration of half-maximal effect. The settings on record: Gynecologic cancer cell panel viability, ATPlite luminescence, 48 h; series mostly up to 57.5 µM. Summed up:
(§1)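 Luminescence from the ATPlite ATP-monitoring reagent indicates viable cell number; lower signal means cytotoxicity. Cells received compound 16 h after seeding and were exposed for 48 h across five concentrations.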
A general note: Quantitative high-throughput screening tests each substance at several concentrations.

Another test has as its system CAOV3. The test is described as above. The settings on record: Gynecologic cancer cell panel viability, ATPlite luminescence, 48 h; series mostly up to 57.5 µM. Summed up: as §1
Background: In ATP-based viability assays light output follows the ATP content of the culture.

The next test has as its system CASKI. The description is as above. Conditions: Gynecologic cancer cell panel viability, ATPlite luminescence, 48 h; series mostly up to 57.5 µM. Summed up: as §1
The next test deals with Es-2. The description is as above. Conditions: Gynecologic cancer cell panel viability, ATPlite luminescence, 48 h; series mostly up to 57.5 µM. Put shortly:
as §1

In the next test the test system is HeLa. The test is described as above. Conditions: Gynecologic cancer cell panel viability, ATPlite luminescence, 48 h; series mostly up to 57.5 µM. Summed up:
as §1

The subject of the next test is Hek293T. Described as above. The settings on record: Gynecologic cancer cell panel viability, ATPlite luminescence, 48 h, control line for the selectivity index; series mostly up to 57.5 µM. Put shortly: as §1
In another test the test system is JEG-3. The test is described as above. The settings on record: Gynecologic cancer cell panel viability, ATPlite luminescence, 48 h; series mostly up to 57.5 µM. Summed up: as §1
The subject of another test is OV90. The test is described as above. The settings on record: Gynecologic cancer cell panel viability, ATPlite luminescence, 48 h; series mostly up to 57.5 µM. Summed up: as §1
The subject of the next test is PA-1. Described as above. The settings on record: Gynecologic cancer cell panel viability, ATPlite luminescence, 48 h; series mostly up to 57.5 µM. Put shortly:
as §1

The subject of the next test is Tov-21-G. Described as above. The settings on record: Gynecologic cancer cell panel viability, ATPlite luminescence, 48 h; series mostly up to 57.5 µM. Put shortly: as §1
The test system of another test is Tov112D. Described as above. The settings on record: Gynecologic cancer cell panel viability, ATPlite luminescence, 48 h; series mostly up to 57.5 µM. Summed up:
as §1

The next test concerns SKOV3. The description is as above. The settings on record: Gynecologic cancer cell panel viability, ATPlite luminescence, 48 h; series mostly up to 57.5 µM. Put shortly: as §1
Test [1] can be described thus: Drug repurposing screens with cells derived from glioblastoma tumor samples (AID 1345199). Note: % is set by controls: 0 for no effect and ±100 for the full control effect; nearly all actives have a fitted effect of over 40% in size. The settings on record: GBM patient neurospheres viability, ATP luminescence, 48 h. Put shortly:
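Primary testing used CD133+ neurospheres from four GBM patients, seven concentrations, 48 h exposure and ATP-based viability; confirmation added three slower-growing patient lines.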

For test [2], the target named is Nuclear receptor subfamily 1 group I member 2 (Rattus norvegicus) (UniProt Q9R1A7). Description: qHTS assay for small molecule activators of the rat pregnane X receptor (rPXR) signaling pathway (AID 651751; call rule not given here; note: 0% is about no effect). The settings on record: rPXR reporter cells, luciferase (One-Glo), 24 h.
Chain of Nuclear receptor subfamily 1 group I member 2 (Rattus norvegicus) (Q9R1A7 whole entry, looked up): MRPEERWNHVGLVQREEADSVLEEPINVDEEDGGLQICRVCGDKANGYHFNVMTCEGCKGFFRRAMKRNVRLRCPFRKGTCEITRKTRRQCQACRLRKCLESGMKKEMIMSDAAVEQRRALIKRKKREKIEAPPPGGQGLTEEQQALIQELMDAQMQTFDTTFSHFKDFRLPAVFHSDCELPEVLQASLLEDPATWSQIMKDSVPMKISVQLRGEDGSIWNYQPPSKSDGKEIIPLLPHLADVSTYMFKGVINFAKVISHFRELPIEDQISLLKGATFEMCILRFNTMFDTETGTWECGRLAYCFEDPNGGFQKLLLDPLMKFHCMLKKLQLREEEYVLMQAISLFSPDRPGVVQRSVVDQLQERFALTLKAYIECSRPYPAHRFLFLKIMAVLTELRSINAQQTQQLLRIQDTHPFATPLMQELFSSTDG
Test [3] can be described thus: qHTS assay for small molecule activators of the human pregnane X receptor (PXR) signaling pathway (AID 720659; call rule not given here; note: 0% is about no effect).
The mark [4] stands for this setting: at 45.9 µM (top of the series), tumour line B.
Setting [5] is: at 45.9 µM (top of the series), tumour line D.
Where [6] appears, read: at 46 µM (top of the series), tumour line A.
The mark [7] stands for this setting: at 46.1 µM (top of the series), tumour line C.

For the compound `COc1ccc2c(Oc3ccc(NC(=O)c4c(C)n(CC(C)(C)O)n(-c5ccccc5)c4=O)cc3F)ccnc2c1`, the Potency result with C33A, in the test on CAOV3, in the test with CASKI, in the test on Es-2, in the test on HeLa and with Hek293T was “inactive” each time. Besides, the Potency entry in the test on JEG-3, in the test with OV90, in the test on PA-1, in the test on Tov-21-G and in the test with Tov112D was “inactive” each time.
For `CN(C)CCC(c1ccccc1)c1ccccn1` (centres undefined), the Potency entry with C33A, in the test on CAOV3, in the test on CASKI, in the test with Es-2, in the test with HeLa and in the test on Hek293T was “inactive” throughout. The Potency result in the test with JEG-3, with OV90, in the test with PA-1, in the test on SKOV3, in the test with Tov-21-G and with Tov112D was “inactive” in each case. Further, the activity, negative = cell killing in [1] (setting [4]) is -6.99%; in test [1] (setting [5]), -4.75%; in [1] (setting [6]), -22.4%; in test [1] (setting [7]), -14.6%. The max response in test [2] is 2.3%. Besides, the outcome in test [3] was inactive.
Regarding `CCN(CC)CCNC(=O)c1ccc(N)cc1`, the Potency result in the test on C33A, with CAOV3, in the test on CASKI, in the test with Es-2, in the test on HeLa and in the test with Hek293T was “inactive” throughout. Also, the Potency result in the test on JEG-3, in the test with OV90, with PA-1, with SKOV3, in the test on Tov-21-G and in the test with Tov112D was “inactive” each time. The results for the activity, negative = cell killing in [1] (setting [4]) and in [1] (setting [7]) were -3.23% and 15.6%, respectively.
For the compound `Cn1c(N2CCCCS2(=O)=O)nc(C(=O)NCc2ccc(F)cc2)c(O)c1=O`, the Potency entry in the test on C33A, in the test with CAOV3, with CASKI, with Es-2, in the test on HeLa and with Hek293T was “inactive” in each case. The Potency entry in the test on JEG-3, in the test with OV90, in the test on PA-1, in the test with SKOV3, in the test with Tov-21-G and in the test on Tov112D was “inactive” throughout.
Turning to `O=C(O)CCc1nc(-c2ccccc2)c(-c2ccccc2)o1`, the Potency result with C33A, in the test with CAOV3, with CASKI, in the test on Es-2, in the test on HeLa and with Hek293T was “inactive” in each case. In addition, the Potency entry in the test with JEG-3, in the test on OV90, with PA-1, with SKOV3, with Tov-21-G and in the test on Tov112D was “inactive” in each case. The activity, negative = cell killing in test [1] (setting [4]) is -13%; in test [1] (setting [5]) it was 3.1%; in test [1] (setting [7]), -11.6%.
For the compound `O=c1[nH]cnc2c1ncn2[C@H]1CC[C@@H](CO)O1`, the Potency entry in the test on C33A, with CAOV3, with CASKI, in the test with Es-2, in the test on HeLa and in the test with Hek293T was “inactive” each time. The Potency result in the test on JEG-3, with OV90, in the test with PA-1, in the test on SKOV3, in the test on Tov-21-G and in the test with Tov112D was “inactive” each time. The activity, negative = cell killing in test [1] (setting [4]) was -2.39%; in test [1] (setting [5]), 8.81%; in test [1] (setting [6]), -25.7%; in test [1] (setting [7]), -15.1%. The max response in test [2] was -1.01% and 3.56%. In test [3], the compound was classed as inactive.
For the compound `CC(=O)c1ccc(S(=O)(=O)NC(=O)NC2CCCCC2)cc1`, the Potency result in the test on C33A, in the test with CAOV3, in the test on CASKI, in the test with Es-2, with HeLa and in the test on Hek293T was “inactive” each time. Also, the Potency entry in the test on JEG-3, in the test on OV90, in the test with PA-1, with SKOV3, with Tov-21-G and in the test with Tov112D was “inactive” each time. Moreover, the activity, negative = cell killing in [1] (setting [4]) was -1.16%; in test [1] (setting [5]) it was 0.333%; in test [1] (setting [6]) it was -21.5%; in test [1] (setting [7]), -21%. Further, in [2], the max response is -0.823% and -0.02%. Moreover, the result in test [3] was inactive.
Regarding `CNC(=O)c1ccc2cc(C3(O)CCn4cncc43)ccc2c1` (centres undefined), the Potency entry in the test on C33A, in the test on CAOV3, with CASKI, with Es-2, with HeLa and in the test on Hek293T was “inactive” throughout. The Potency result in the test on JEG-3, in the test with OV90, with PA-1, in the test with SKOV3, in the test with Tov-21-G and with Tov112D was “inactive” in each case.
As to `Cc1ccc(Nc2cc(-c3cccc(N4C(=O)c5ccccc5C4=O)c3)ncn2)cc1NS(C)(=O)=O`, the Potency result in the test on C33A, in the test with CAOV3, in the test on CASKI, in the test with Es-2, in the test on HeLa and with OV90 was “inactive” in each case. Besides, the Potency result with SKOV3, with Tov-21-G and in the test with Tov112D was “inactive” in each case.
With `COc1ccc2cc(-c3nc(-c4ccc(S(C)=O)cc4)[nH]c3-c3ccncc3)ccc2c1` (centres undefined), the Potency result in the test on C33A, with CAOV3, in the test with CASKI, with Es-2, in the test with HeLa and with Hek293T was “inactive” throughout. Also, the Potency result in the test on JEG-3, in the test on OV90, in the test with PA-1, in the test on Tov-21-G and in the test with Tov112D was “inactive” each time.
In the case of `NC(=O)c1cccc2[nH]c(-c3ccc([C@H]4CCCN4)cc3F)nc12`, the Potency with C33A is 17.8 µM (active); in the test with CAOV3, 28.2 µM (active); with CASKI it was 12.6 µM (active); in the test with Es-2, 31.6 µM (active); in the test with Hek293T, 17.8 µM (active); with JEG-3, 14.1 µM (active). Besides, the Potency in the test with OV90 is 14.1 µM (active); in the test with PA-1, 12.6 µM (active); with Tov-21-G, 14.1 µM (active); in the test on Tov112D, 12.6 µM (active).
Turning to `COc1cc2ncnc(-n3nc(-c4ccccn4)nc3N)c2cc1OC`, the Potency result with C33A, with CAOV3, with CASKI, in the test with Es-2, with HeLa and in the test with Hek293T was “inactive” each time. Moreover, the Potency result in the test with JEG-3, in the test with OV90, with PA-1, in the test on Tov-21-G and with Tov112D was “inactive” throughout.
As for `CCCCC1C(=O)N(c2ccccc2)N(c2ccccc2)C1=O`, the Potency result with C33A, in the test with CAOV3, in the test with CASKI, in the test on Es-2, in the test on HeLa and in the test on Hek293T was “inactive” in each case. Besides, the Potency entry with JEG-3, in the test with OV90, in the test with PA-1, in the test with SKOV3, in the test on Tov-21-G and with Tov112D was “inactive” throughout. Moreover, the activity, negative = cell killing is -14.3% and -18.7% in test [1] (setting [4]); -13.1% and -6.92% in test [1] (setting [5]); 4.16% and -25.1% in [1] (setting [7]).
